# Whole data set: some 18,000 sequences, median “log2 normalized intensity” near 0.39, cut for the highest 2% near 6.6. What follows is part of a selection rich in the highest values, with near analogues and random picks from the rest.
# Target: T1, HNF4alpha2 (COS-7 nuclear extract) (Homo sapiens, UniProt P41235 1-474)
# T1 sequence: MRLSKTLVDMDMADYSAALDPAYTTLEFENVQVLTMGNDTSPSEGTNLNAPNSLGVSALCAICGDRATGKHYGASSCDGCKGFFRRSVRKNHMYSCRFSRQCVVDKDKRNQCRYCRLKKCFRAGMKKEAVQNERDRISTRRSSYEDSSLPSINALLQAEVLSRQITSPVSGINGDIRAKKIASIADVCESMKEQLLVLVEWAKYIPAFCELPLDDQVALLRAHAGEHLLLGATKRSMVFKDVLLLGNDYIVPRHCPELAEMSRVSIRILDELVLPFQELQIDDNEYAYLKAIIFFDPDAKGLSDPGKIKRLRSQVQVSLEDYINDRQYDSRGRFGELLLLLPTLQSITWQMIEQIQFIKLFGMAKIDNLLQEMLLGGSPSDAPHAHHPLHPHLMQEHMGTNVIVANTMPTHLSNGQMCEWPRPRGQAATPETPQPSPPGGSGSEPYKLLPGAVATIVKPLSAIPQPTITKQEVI
# Assay: protein-binding microarray; COS-7 nuclear extract on double-stranded Agilent 4x180k PBM; binding buffer, salt, pH and temperature not given in the material; high values mean tight binding
# Conditions: chain copies: 2; label: 3' end of strand 1 on the slide; dsDNA, one strand shown
# Method in brief: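 A human HNF4α isoform was expressed in COS-7 cells by transient CaPO4 transfection, and nuclear extracts were prepared. These were applied to a custom Agilent SurePrint G3 4x180k array carrying ~44,000 test sequences in quadruplicate as double-stranded ~60-nt oligonucleotides, and an Agilent G2565CA scanner imaged bound HNF4α at 2-µm resolution. The background-corrected, normalized gProcessedSignal from Agilent software was used as the binding signal.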
row,Sequence,binding signal [log2 normalized intensity]
1,GGCCTGATAGATTTTGCATTGCTCACATAGGCCTAGGGAGATTAGAGTATCGGTCGA,-0.988
2,TTAAAGGGCAGAAGAAGGGATTTAGATTAGGCCTAGGGAGATTAGAGTATCGGTCGA,-0.58
3,GTCAAACCTTTGACCCTTTATAATCCCCTAGCCTAGGGAGATTAGAGTATCGGTCGA,4.25
4,CCCAGGTACGGAGGACAGCCACCCGTGCTTGCCTAGGGAGATTAGAGTATCGGTCGA,-0.928
5,AAACTTATCTTGTGACCTTTGACTCATTATGCCTAGGGAGATTAGAGTATCGGTCGA,6.43
6,CAAAGCATAGCAAGAGTGACCTTTGCTCCAGCCTAGGGAGATTAGAGTATCGGTCGA,8.97
7,GCCCTTTGCCCTTTGCCCAACCCTCTCCCAGCCTAGGGAGATTAGAGTATCGGTCGA,5.55
8,AATATTCTGGCTTCTCGTGAGTATTTTTTCGCCTAGGGAGATTAGAGTATCGGTCGA,0.954
9,TGACCTTTGCATTCTTACCCAAGCCCCAAAGCCTAGGGAGATTAGAGTATCGGTCGA,3.73
10,CCTGGTGACCTTTGTTTGGTCAAATACCTAGCCTAGGGAGATTAGAGTATCGGTCGA,2.9
11,GAGGCCAGTTTGACCTTTGCATTCTTACCCGCCTAGGGAGATTAGAGTATCGGTCGA,5.97
12,CCCATCCAAAGGTCAGCAATCTCAAAGACTGCCTAGGGAGATTAGAGTATCGGTCGA,2.36
13,AGGGAATTTCTAGGTTTGATCTTTGCCCTAGCCTAGGGAGATTAGAGTATCGGTCGA,6.85
14,CCAGTTTTCCCAAAGGAGCTTTATTGGTTCGCCTAGGGAGATTAGAGTATCGGTCGA,1.5
15,GTAAACTCCCTTTGATGCGGTCAGAGTTCAGCCTAGGGAGATTAGAGTATCGGTCGA,3.08
16,CCTTGACACATCTGATTAGAGGCTCAGGTAGCCTAGGGAGATTAGAGTATCGGTCGA,-0.794
17,CCAGGTTCCAAAGGTCACCCGTATTCCTTAGCCTAGGGAGATTAGAGTATCGGTCGA,6.63
18,CCCGCCTTTGACACAGGCGACCTTCGCTCGGCCTAGGGAGATTAGAGTATCGGTCGA,5.17
19,ACTTCAAAGGGTGTTGTGACTACCTGGTTAGCCTAGGGAGATTAGAGTATCGGTCGA,0.524
20,TGTCTCCAGAAATCAACCTTTGATCGTTTGGCCTAGGGAGATTAGAGTATCGGTCGA,5.83
21,ATCCAGTAGAGGGCATAGCAGATAAGCATTGCCTAGGGAGATTAGAGTATCGGTCGA,-0.984
22,AATAGTGACCTCTGCTGGCCAGTGGAAAACGCCTAGGGAGATTAGAGTATCGGTCGA,1.08
23,ACTGCCTGACCCCAAGTAATAGCCGTTTCTGCCTAGGGAGATTAGAGTATCGGTCGA,1.07
24,AACCCTTGCACTGCTGGTTTTTGTCAAAGAGCCTAGGGAGATTAGAGTATCGGTCGA,0.709
25,CTTTAGCACCTTCATCCAAAGATGACCTTTGCCTAGGGAGATTAGAGTATCGGTCGA,7.62
26,CGAGTCAAGGGTCAATCCTCTCTTTGGAATGCCTAGGGAGATTAGAGTATCGGTCGA,2.31
27,TGGACTTTGGTCCTGGTCAGACTTGCCACGGCCTAGGGAGATTAGAGTATCGGTCGA,4.5

row,Sequence,binding signal [log2 normalized intensity]
1,TGCATGCAAAAAGGCTGACCTTTGACTCTCGCCTAGGGAGATTAGAGTATCGGTCGA,7.57
2,GAAGGAGCACCAATGACCTTTGACCCTTCTGCCTAGGGAGATTAGAGTATCGGTCGA,11.1
3,TGAGATAGGTACTATTATTAGAGTCCCTTTGCCTAGGGAGATTAGAGTATCGGTCGA,1.01
4,CCTCGAGGCAACCTTTGACCTGGTACTATGGCCTAGGGAGATTAGAGTATCGGTCGA,6.02
5,CCGCGGCGGGCCCTCGACCTTTGCCCTCCAGCCTAGGGAGATTAGAGTATCGGTCGA,9.87
6,TCAGAAACAGGAATTCAAAGGTGCAAAGGTGCCTAGGGAGATTAGAGTATCGGTCGA,2.06
7,CGGGTCAGCAGGGCACCGCCTCCACACCCCGCCTAGGGAGATTAGAGTATCGGTCGA,1.59
8,GACTGTCTTAGGAAAGAACAGGTCAAAGGTGCCTAGGGAGATTAGAGTATCGGTCGA,3.91
9,TAGGAGACTGTCTTAGGAAAGAACAGGTCAGCCTAGGGAGATTAGAGTATCGGTCGA,1.14
10,GTCCAAAGGTCAGCAAGCCTGGAGTTCTGAGCCTAGGGAGATTAGAGTATCGGTCGA,4.22
11,GACTGACCTTTGATCATTTGAGGGTGACACGCCTAGGGAGATTAGAGTATCGGTCGA,5.65
12,GTCTGATCTTCCTGAGGAGAGCAAAGATCAGCCTAGGGAGATTAGAGTATCGGTCGA,2.54
13,TTTGGCCCCCAGAGCCCCGTGTCTCCCTACGCCTAGGGAGATTAGAGTATCGGTCGA,4.6
14,ATAGGAGGATTTTATTCAGGTGGCCACTGGGCCTAGGGAGATTAGAGTATCGGTCGA,1.03
15,TTGAAAGGGACTTAGAATCGAATTGTGAAAGCCTAGGGAGATTAGAGTATCGGTCGA,-0.196
16,TTTGCCATTTGGAGAGAGTTTGGCCCCAGTGCCTAGGGAGATTAGAGTATCGGTCGA,2.44
17,GGAGACCTGAAACTAGACCAAGAAGACTTTGCCTAGGGAGATTAGAGTATCGGTCGA,-0.974
18,TGTCTCCCTCTGCAGCAAAGTCCAGGCATAGCCTAGGGAGATTAGAGTATCGGTCGA,1.13
19,AACTAGCAACTTGGACCTTGATAGGAGTTAGCCTAGGGAGATTAGAGTATCGGTCGA,2.88
20,GAGAGTTTTCCTTGGCTGTGCTGCCCTTTGGCCTAGGGAGATTAGAGTATCGGTCGA,3.6
21,GCCTCTTTATCTCCTCCCCTTGAGACTTTAGCCTAGGGAGATTAGAGTATCGGTCGA,2.85
22,CTATTATGCCTTGACTTCAAATCATACTGAGCCTAGGGAGATTAGAGTATCGGTCGA,0.897
23,GAGCCTGCACGCCTGTTCACATTCCAGTGTGCCTAGGGAGATTAGAGTATCGGTCGA,-0.595
24,GGGTCAGAACCTGCCCATGACCTTTGGACTGCCTAGGGAGATTAGAGTATCGGTCGA,11.1
25,CTTGGCTGTGTCCCTTGACCAAAGGTCACTGCCTAGGGAGATTAGAGTATCGGTCGA,6.77
26,TGTAATAAGGAGTTGTGTGATAAGGAGGGCGCCTAGGGAGATTAGAGTATCGGTCGA,0.534
27,CAGCAGGGCACCGCCTCCACACCCCAGCCTGCCTAGGGAGATTAGAGTATCGGTCGA,3.03
